The supplement of paper PMC11732987, “Enantioselective OTUD7B fragment discovery through chemoproteomics screening and high-throughput optimisation” (Communications Chemistry, 2025)

Legend:
Experiment in all cases: log2 ratio of Biotin-Ahx-Ub-VS probe labelling (fragment/DMSO); higher = less target engagement (more negative = stronger competition), active = hit call of the paper (q ≤ 0.05, log2 ratio ≤ -1)
Conditions in all cases: compound concentration: 200 uM; treatment time: 3 h
ALG13 = molecular target: T1, ALG13 (UniProt Q9NP73)
T1 sequence (whole entry): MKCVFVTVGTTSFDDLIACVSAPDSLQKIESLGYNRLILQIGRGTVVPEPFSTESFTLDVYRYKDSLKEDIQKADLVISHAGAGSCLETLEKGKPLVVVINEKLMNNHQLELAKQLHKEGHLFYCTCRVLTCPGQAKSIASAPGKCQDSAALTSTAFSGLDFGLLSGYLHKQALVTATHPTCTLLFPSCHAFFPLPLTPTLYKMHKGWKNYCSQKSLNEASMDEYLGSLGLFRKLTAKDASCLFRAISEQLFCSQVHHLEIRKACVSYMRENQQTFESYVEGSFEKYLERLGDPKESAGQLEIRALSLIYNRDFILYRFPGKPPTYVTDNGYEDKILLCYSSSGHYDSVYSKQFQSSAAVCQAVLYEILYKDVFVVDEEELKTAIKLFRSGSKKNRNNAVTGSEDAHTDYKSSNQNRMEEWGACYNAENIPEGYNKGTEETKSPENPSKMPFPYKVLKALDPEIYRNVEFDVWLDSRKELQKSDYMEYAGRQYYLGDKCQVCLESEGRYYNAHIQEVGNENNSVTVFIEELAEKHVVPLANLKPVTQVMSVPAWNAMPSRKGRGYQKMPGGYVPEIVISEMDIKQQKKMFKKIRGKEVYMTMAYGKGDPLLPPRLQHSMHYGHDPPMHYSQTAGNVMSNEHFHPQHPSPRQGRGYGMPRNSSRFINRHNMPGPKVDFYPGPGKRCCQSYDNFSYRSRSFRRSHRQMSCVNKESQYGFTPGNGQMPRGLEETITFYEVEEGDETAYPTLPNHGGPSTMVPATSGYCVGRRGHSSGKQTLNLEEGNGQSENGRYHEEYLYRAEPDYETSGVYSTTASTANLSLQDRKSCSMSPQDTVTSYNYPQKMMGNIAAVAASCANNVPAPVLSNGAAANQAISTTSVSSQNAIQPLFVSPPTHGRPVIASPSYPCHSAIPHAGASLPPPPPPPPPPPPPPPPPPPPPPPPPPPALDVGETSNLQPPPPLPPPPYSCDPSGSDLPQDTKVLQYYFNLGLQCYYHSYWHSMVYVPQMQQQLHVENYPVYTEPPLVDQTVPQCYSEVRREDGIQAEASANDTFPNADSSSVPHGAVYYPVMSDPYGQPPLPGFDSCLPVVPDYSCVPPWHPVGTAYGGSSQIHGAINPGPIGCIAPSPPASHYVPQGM
Method in brief: (§1)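 Average log2 ratios of fragment over vehicle were obtained by unpaired t-test from global-median-normalised Spectronaut label-free quantities. Proteins with ≥2 unique peptides were included. HEK293T lysate (495 µg per sample) was treated in triplicate with fragment at 200 µM or vehicle for 3 h, then with Biotin-Ahx-Ub-VS at 0.5 µM final for 1 h, and labelled DUBs were NeutrAvidin-enriched and run by diaPASEF LC-MS/MS.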

ATXN3 = ATXN3 (UniProt P54252)
Method in brief: as §1

BAP1 = molecular target: T2, BAP1 (UniProt Q92560)
T2 sequence (whole entry): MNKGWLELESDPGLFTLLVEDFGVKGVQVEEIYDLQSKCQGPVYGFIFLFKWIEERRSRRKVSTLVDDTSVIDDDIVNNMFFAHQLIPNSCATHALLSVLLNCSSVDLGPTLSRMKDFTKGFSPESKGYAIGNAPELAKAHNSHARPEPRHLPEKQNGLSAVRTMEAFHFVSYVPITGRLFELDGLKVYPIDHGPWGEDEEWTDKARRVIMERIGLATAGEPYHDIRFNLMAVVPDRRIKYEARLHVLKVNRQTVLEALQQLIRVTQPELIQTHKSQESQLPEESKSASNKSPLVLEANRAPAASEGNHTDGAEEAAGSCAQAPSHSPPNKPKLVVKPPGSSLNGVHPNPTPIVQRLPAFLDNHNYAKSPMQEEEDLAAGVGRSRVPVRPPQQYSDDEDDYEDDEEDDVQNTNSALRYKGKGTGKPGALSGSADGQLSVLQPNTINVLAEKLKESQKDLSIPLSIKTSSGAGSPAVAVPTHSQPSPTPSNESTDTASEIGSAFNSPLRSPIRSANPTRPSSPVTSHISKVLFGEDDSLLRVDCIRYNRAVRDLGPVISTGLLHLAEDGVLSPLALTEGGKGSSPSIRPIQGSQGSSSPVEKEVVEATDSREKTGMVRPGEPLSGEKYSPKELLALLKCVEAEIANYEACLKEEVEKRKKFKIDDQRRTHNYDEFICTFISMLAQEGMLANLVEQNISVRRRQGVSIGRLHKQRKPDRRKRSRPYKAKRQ
Method in brief: as §1

EIF3F = EIF3F (UniProt O00303)
Method in brief: as §1

EIF3H = EIF3H (UniProt O15372)
Method in brief: as §1

FAM105A = molecular target: T3, FAM105A (UniProt Q9NUU6)
T3 sequence (whole entry): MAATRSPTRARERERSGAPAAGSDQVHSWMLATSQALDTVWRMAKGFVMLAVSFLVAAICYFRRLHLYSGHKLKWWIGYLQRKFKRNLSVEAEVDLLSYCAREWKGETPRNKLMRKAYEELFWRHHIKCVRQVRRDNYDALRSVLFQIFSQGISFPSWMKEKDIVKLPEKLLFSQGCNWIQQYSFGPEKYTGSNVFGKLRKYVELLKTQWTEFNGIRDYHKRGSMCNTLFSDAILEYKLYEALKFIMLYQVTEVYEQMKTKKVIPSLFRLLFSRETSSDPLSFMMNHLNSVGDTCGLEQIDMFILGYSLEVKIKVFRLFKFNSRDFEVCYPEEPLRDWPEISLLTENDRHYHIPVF
Method in brief: as §1

OTUB1 = OTUB1 (UniProt Q96FW1)
Method in brief: as §1

OTUD4 = molecular target: T4, OTUD4 (UniProt Q01804)
T4 sequence (whole entry): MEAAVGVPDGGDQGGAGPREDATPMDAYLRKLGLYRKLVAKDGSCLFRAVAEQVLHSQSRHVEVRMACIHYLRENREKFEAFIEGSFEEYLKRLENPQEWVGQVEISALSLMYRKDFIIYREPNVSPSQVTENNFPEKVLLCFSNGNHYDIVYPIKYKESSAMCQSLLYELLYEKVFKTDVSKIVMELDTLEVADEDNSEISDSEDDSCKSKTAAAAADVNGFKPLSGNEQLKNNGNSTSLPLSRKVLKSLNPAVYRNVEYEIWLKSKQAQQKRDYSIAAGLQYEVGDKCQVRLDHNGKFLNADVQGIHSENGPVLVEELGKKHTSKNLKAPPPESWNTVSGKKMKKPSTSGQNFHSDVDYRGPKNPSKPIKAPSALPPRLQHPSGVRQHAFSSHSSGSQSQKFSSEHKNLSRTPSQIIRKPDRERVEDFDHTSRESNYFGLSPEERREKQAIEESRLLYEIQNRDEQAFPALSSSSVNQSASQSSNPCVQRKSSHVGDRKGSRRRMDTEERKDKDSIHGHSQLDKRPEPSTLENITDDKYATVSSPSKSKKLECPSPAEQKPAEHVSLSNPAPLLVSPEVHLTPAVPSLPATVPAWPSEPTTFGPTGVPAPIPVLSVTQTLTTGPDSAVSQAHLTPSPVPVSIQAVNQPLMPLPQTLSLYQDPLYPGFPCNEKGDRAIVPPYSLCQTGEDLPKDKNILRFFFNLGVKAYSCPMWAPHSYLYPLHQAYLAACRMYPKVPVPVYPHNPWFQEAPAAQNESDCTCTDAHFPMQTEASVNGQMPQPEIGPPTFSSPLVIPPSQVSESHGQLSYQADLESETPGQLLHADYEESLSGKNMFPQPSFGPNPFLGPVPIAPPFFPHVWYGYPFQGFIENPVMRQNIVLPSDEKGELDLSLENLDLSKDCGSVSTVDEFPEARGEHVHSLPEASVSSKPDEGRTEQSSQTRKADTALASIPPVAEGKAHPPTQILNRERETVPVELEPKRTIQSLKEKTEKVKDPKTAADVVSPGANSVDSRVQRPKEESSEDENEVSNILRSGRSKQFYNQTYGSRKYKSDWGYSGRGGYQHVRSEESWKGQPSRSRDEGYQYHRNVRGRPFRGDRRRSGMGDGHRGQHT
Method in brief: as §1

OTUD5 = molecular target: T5, OTUD5 (UniProt Q96G74)
T5 sequence (whole entry): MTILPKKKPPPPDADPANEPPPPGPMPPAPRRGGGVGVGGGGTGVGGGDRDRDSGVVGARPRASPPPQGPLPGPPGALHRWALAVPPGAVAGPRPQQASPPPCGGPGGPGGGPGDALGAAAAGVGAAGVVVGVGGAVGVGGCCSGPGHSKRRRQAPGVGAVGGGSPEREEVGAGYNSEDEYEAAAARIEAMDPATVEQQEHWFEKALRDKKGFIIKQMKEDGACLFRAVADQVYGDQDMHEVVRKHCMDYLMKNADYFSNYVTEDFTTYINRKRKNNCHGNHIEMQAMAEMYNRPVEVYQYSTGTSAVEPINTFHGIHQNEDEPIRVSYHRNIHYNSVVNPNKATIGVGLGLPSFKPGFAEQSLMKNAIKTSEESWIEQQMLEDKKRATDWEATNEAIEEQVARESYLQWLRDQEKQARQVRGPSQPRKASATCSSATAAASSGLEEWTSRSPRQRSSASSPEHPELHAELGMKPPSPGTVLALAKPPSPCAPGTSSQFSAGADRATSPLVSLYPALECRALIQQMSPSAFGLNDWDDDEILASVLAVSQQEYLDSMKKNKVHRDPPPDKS
Method in brief: as §1

Measured: log2 ratio of Biotin-Ahx-Ub-VS probe labelling

Chain of OTUB1 (Q96FW1 whole entry): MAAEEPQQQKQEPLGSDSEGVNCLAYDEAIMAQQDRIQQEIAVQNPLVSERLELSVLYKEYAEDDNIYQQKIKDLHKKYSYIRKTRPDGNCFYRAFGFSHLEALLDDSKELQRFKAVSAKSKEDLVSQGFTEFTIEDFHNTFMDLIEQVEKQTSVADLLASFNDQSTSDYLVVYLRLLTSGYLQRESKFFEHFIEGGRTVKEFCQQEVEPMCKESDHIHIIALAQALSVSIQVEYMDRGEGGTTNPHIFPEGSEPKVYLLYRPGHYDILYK
Chain of EIF3F (O00303 whole entry): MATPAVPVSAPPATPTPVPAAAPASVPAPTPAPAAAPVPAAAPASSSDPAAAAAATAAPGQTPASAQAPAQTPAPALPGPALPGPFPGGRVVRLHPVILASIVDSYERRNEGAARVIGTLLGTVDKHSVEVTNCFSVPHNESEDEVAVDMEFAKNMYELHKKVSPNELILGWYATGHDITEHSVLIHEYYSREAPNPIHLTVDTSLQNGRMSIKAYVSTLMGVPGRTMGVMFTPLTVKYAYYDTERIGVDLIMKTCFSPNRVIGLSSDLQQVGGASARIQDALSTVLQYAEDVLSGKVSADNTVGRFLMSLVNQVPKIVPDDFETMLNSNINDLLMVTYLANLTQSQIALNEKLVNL
Chain of ATXN3 (P54252 whole entry): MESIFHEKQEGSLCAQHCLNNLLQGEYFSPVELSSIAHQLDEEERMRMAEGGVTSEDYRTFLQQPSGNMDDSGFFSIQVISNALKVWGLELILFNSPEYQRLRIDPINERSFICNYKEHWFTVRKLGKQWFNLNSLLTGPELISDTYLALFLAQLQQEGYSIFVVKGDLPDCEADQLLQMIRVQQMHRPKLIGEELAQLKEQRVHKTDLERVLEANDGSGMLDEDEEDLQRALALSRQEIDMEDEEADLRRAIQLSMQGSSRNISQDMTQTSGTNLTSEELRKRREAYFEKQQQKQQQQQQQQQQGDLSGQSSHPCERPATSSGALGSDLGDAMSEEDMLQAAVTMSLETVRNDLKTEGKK
Chain of EIF3H (O15372 whole entry): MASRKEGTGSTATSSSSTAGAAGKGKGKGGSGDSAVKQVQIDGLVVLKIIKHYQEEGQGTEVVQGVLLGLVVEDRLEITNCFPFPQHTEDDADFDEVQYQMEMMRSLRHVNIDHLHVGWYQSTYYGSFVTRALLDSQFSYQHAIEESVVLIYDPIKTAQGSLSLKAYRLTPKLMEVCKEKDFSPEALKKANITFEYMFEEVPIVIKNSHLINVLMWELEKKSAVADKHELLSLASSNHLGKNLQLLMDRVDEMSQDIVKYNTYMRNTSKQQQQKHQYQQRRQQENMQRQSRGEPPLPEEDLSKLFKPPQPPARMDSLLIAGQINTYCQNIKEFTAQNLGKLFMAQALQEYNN

Cc1cccc2nc(CCNC(=O)CCl)cn12.Cl
inactive: ALG13 -0.496 | ATXN3 -0.436 | BAP1 -0.904 | EIF3F -0.438 | EIF3H -0.726 | FAM105A -0.0367 | OTUB1 -0.236 | OTUD4 -0.21 | OTUD5 -0.495
